The full ranking holds about 33,000 sequences; the median of “E-score (-0.5 to 0.5)” is about -0.017, and the highest 2% start at about 0.3. What follows is part of a selection rich in the highest values, with near analogues and random picks from the rest.
These sequences were tested against T1, Sut1 (UniProt P53032) (assay: PBM E-score (8-mer binding enrichment) (E-score (-0.5 to 0.5)); higher = stronger / more preferred TF binding). Conditions: protein concentration: 200 nM; construct: GST-full length.
T1 sequence: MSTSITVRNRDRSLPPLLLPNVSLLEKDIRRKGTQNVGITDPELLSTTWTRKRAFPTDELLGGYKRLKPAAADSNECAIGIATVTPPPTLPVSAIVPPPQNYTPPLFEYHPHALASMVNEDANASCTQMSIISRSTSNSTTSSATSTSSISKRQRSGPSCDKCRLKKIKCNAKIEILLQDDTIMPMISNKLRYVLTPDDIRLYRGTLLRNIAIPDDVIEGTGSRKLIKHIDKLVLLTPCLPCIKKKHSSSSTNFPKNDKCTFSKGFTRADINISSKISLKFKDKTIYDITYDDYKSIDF
Procedure, shortened: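 Universal all-10-mer Agilent arrays, fresh or stripped once, were converted to double-stranded form by primer extension. GST-tagged yeast transcription factors from PURExpress in vitro transcription/translation, full-length or DNA-binding domain only, were applied at about 100-200 nM and detected with fluorescent anti-GST. After masliner normalisation, the Universal PBM Analysis Suite scored each ungapped eight-base word together with its reverse complement by E-score.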

| Sequence | PBM E-score |
| --- | --- |
| GGGACTTA | -0.0858 |
| GGCGTTGA | -0.134 |
| GTCCGAGA | 0.428 |
| AAATGTAA | 0.206 |
| ACGGACCT | 0.339 |
| ACCGGAGG | 0.133 |
| CGTAATTC | 0.0414 |
| AGGAAAGA | 0.0593 |
| AGATTGCC | -0.043 |
| AAGCCAAC | 0.118 |
| TATCCGAA | 0.304 |
| AAACTAAT | 0.292 |
| AAGGTTGA | 0.0981 |
| TAATATAA | 0.306 |
| CCAGGATC | -0.201 |
| AGAACCAT | 0.12 |
| AGTCCGAG | 0.489 |
| ACTCATAC | 0.0873 |
| AATTCCGA | 0.371 |
| AGGAATTA | 0.137 |
| GAATAAAA | 0.242 |
| CGAAGATA | 0.132 |
| TAGTCGCA | -0.0489 |
| AATGCTTG | -0.238 |
| TCTGATAA | -0.0508 |

| Sequence | PBM E-score |
| --- | --- |
| ATCCGTCC | -0.0115 |
| AAACGGGA | 0.159 |
| GTATAAGA | 0.103 |
| AAAAGATG | 0.0556 |
| CATTTGCA | 0.0495 |
| ATTCAGGA | 0.0993 |
| ACGCACTA | -0.0472 |
| CTATCAAC | 0.208 |
| ACCGAGCA | 0.205 |
| GCGGAGAA | 0.279 |
| ACATCAAT | 0.201 |
| ACTGCTCC | -0.0101 |
| TAAACGAA | 0.263 |
| CCCCAATC | -0.327 |
| TGGCAGAA | -0.0838 |
| CACGGAGC | 0.354 |
| CGCGGAGA | 0.387 |
| GTGTTTCA | 0.0164 |
| CTCCGGTA | 0.413 |
| TCCTTCCA | -0.243 |
| CTTAATAA | 0.217 |
| ATATAACC | 0.0866 |
| GTCCCGCA | -0.159 |
| CAGTCGAG | -0.103 |
| ACAGTCAC | -0.176 |

| Sequence | PBM E-score |
| --- | --- |
| ACTGAGAC | 0.00875 |
| CCCCGGAC | 0.357 |
| ACGGACTG | 0.22 |
| CACGGAAA | 0.188 |
| GCATCGGC | -0.241 |
| ACGCTATA | -0.103 |
| CTATACTA | 0.21 |
| ACCGTTAG | 0.00367 |
| CTCCTGAA | -0.0399 |
| AATAGGCC | 0.0314 |
| GGCCGACA | -0.0715 |
| CGAAGTCC | 0.378 |
| GCCTCGGA | 0.198 |
| AAGAGTTA | 0.12 |
| CTAACTAC | 0.00799 |
| CTACCAAC | 0.0725 |
| AGCTATAG | -0.136 |
| ATCGGAGC | 0.358 |
| CCCCGGGG | 0.198 |
| ACTATATC | 0.209 |
| CGGAGAAA | 0.391 |
| TCCCCCGA | -0.141 |
| CGACTTAC | -0.0195 |
| ACAATTTC | 0.0702 |
| GCCGAGCC | -0.0648 |

| Sequence | PBM E-score |
| --- | --- |
| AGCGGAAT | 0.0494 |
| AGGAGCCG | -0.281 |
| AGTCGAAA | 0.115 |
| AGTACCTG | 0.0244 |
| AGGCCCTG | -0.302 |
| CGACAGCA | -0.0542 |
| AACTAAAG | 0.195 |
| ATGACGTA | 0.0909 |
| AATCGTTG | 0.0316 |
| CAATATAA | 0.308 |
| ATGACTGC | 0.00267 |
| TCGGCCGA | 0.323 |
| CGAGTTCA | -0.149 |
| ATTACTCG | 0.0802 |
| AAGAAAAG | 0.116 |
| GAGGTGGA | -0.151 |
| ACAGTCAA | -0.0644 |
| CCGCGGAA | 0.253 |
| ATACGAGG | -0.165 |
| CCATACAA | 0.0626 |
| ACCTTGCC | -0.0123 |
| AAAGTGAA | 0.191 |
| ATACTCCA | -0.0121 |
| CGGACTGA | 0.298 |
| CATATGCG | -0.0808 |

| Sequence | PBM E-score |
| --- | --- |
| GAATTGGA | 0.0498 |
| ACGCGGAC | 0.302 |
| GTCTCCAA | -0.0301 |
| CATGAGAA | 0.0161 |
| AATTATTG | 0.173 |
| ACCGGAGT | 0.492 |
| ACCGGGAA | 0.145 |
| CGACCGGA | 0.191 |
| CGAGTGAG | 0.0764 |
| AGTTTAAT | 0.069 |
| GTCCGGAA | 0.402 |
| GCAGGTAC | -0.132 |
| CCGGAGTC | 0.484 |
| CTTACTAC | 0.0954 |
| ATTATATG | 0.134 |
| AAGCGCAC | 0.00639 |
| GATAAATC | 0.26 |
| AGAGCGGC | -0.125 |
| CGCCGGGC | 0.00809 |
| AGTTCGGG | 0.0543 |
| AACCCCGA | 0.447 |
| CACACTCC | 0.158 |
| CTGGTTCA | -0.0784 |
| CCTACTAC | -0.0856 |
| CTACGGAG | 0.381 |

| Sequence | PBM E-score |
| --- | --- |
| AAAACAAG | 0.0776 |
| AGAGCGGA | 0.318 |
| CAATTCCC | 0.072 |
| AGGAGAAC | -0.0513 |
| AGTGGCGA | 0.0883 |
| TGGAGAAA | -0.00929 |
| AAAAAAAA | 0.228 |
| AGATGATA | 0.175 |
| CACAAAGG | -0.0165 |
| ATTCCAAA | 0.0401 |
| CCCAGCTC | 0.03 |
| CAATAAAA | 0.136 |
| GACACTCC | 0.314 |
| GTTCCCTA | -0.238 |
| AGGACTAC | -0.118 |
| AATAGCTG | 0.0185 |
| GACTTCAC | -0.00592 |
| GTGACGAA | -0.0161 |
| ATCCCGGA | 0.328 |
| TGAGTTAA | -0.00085 |
| CATTCGGC | -0.0155 |
| CCGCGGAG | 0.308 |
| TCCGGGAA | 0.356 |
| CGGAAAGA | 0.312 |
| AAGCTTAT | 0.0714 |

| Sequence | PBM E-score |
| --- | --- |
| GCGTACTA | -0.0972 |
| CGGACCTC | 0.411 |
| CATCTCCC | -0.138 |
| AGACGGAG | 0.322 |
| AGTATATA | 0.395 |
| CTACGGAC | 0.169 |
| CTGACATC | 0.0186 |
| CCGACCCA | 0.0491 |
| TATGCTGA | 0.175 |
| ACAACAGT | 0.0455 |
| GGAAATAA | 0.24 |
| ATATTATC | 0.223 |
| AGTACGGC | -0.0481 |
| ACTGGAAT | 0.0551 |
| GGACCGGA | 0.34 |
| CGGCCGCC | -0.05 |
| CTCCGCAA | 0.271 |
| GATATATC | 0.183 |
| ATCAAACG | 0.132 |
| AAGGGATG | -0.0899 |
| GACGGTCA | -0.253 |
| AAACCGGA | 0.309 |

Source: the supplement of paper PMC3334620
